From PubChem BioAssay
Activity calls are given as the source filed them.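 Rule for the calls, unless noted: active = inhibition of the reporter signal at or above 50%; inactive = inhibition below 50%.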

How the values were obtained:
[1] = inhibitors of TNFa-induced NFkB p65 translocation, primary screen, imaging, HUVEC, MLSMR starter and 10KST1 sets (AID 438;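 active = inhibition above 20% together with a positive visual image hit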;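 note: compound added about 3h40 before a 20 min TNFalpha stimulation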;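 for inhibition: signal is the nuclear over cytoplasmic p65 intensity ratio per well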); conditions: HUVEC TNFa-induced p65 nuclear translocation; cell count: measured here: nuclei count (cytotoxicity indicator), at 2.08 µM; inhibition: at 2 µM, stronger effect = higher value, 0% TNFa-plus-vehicle, 100% no-TNFa wells
[2] = reduction of polyQ htt aggregates in cells – imaging, exon1htt(103Q)mCFP cells, high-content imaging, primary screen (AID 483;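 active = visual image review flags a hit and inhibition of aggregation exceeds 20%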;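 note: compound exposure lasted 3 days before fixation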;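 for nuclei count: percent of the per-plate median nuclei count of sample wells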); conditions: exon1htt(103Q)mCFP cell line, aggregate imaging, at 2 µM; inhibition of aggregation: stronger effect = higher value; nuclei count: measured here: cell count, toxicity
[3] = endothelial E-selectin expression blockers – imaging, HUVEC, immunofluorescence, MLSMR starter and 10KST1 sets, primary screen (AID 487;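 active = visually confirmed hit in the image check and inhibition above 20%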;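 for inhibition: signal is fraction of cell area covered by stained E-selectin grains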;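 for nuclei count: 100% = median nuclei count of all wells on the same plate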); conditions: HUVEC TNFalpha-induced E-selectin immunofluorescence imaging, at 2 µM; inhibition: stronger effect = higher value; nuclei count: measured here: cell number, toxicity
[4] = molecular target: Voltage-gated potassium channel subunit beta-2 (Rattus norvegicus) (UniProt P62483); assay: inhibitors of rat Kvbeta2 reductase activity – biochemical, NADPH fluorescence, primary screen (AID 622;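 active = fluorescence slope higher than the sample average by over 3 SD, cut at about -0.22 in these data, passing the limit was not always enough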;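 note: slope of raw intensity against log time taken from 70 to 1610 s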); conditions: recombinant KvBeta, 4-cyanobenzaldehyde reduction, at 10 µM, stronger effect = higher value
[5] = molecular target: Voltage-gated potassium channel subunit beta-2 (Rattus norvegicus) (UniProt P62483); assay: enhancers of rat Kvbeta2 NADPH turnover – biochemical, NADPH fluorescence, primary screen (AID 623;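 active = NADPH fluorescence slope more negative than the mean of all samples by about 3 SD, 99.7% confidence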;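 note: fluorescence intensity change per second fitted from 20 to 320 s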); conditions: Recombinant KvBeta, NADPH fluorescence decrease slope, 10 min; at 10 µM; stronger effect = lower value
[6] = molecular target: Alpha-2C adrenergic receptor (Homo sapiens) (UniProt P18825); assay: compounds altering alpha2C-coupled GIRK flux – cell-based, HEK293 alpha2C/GIRK1/2, thallium flux, primary screen (AID 624;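 active = fluorescence slope after compound addition differing from the mean of all screened samples at 99.7% confidence, in either direction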;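 note: slope of fluorescence ratio to pre-addition baseline per second over 15 to 24 s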); conditions: thallium flux BTC fluorescence, at 10 µM, actives lie on both sides
[7] = blockers of RIG-like receptor reporter activation – cell-based, Sendai virus stimulus, luciferase, 10K MLSCN set, TLR/RLR signaling modifier project, primary screen (AID 602276;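 active = inhibition at or above 50% at 10 µM; inactive = inhibition below 50%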;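 note: firefly luciferase from ISG56 promoter only with Renilla not read in this screen; 0% = Sendai virus plus DMSO and 100% = medium plus DMSO without virus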); conditions: HEK293 RL24 IRF3 luciferase reporter, at 10 µM, stronger effect = higher value
[8] = TLR3 IRF3 reporter activation blockers – cell-based, poly I:C stimulus, luciferase, 10K MLSCN set, primary screen (AID 602277); conditions: HEK293-TLR3 RL24 IRF3 luciferase reporter, at 10 µM, stronger effect = higher value

Chain of Alpha-2C adrenergic receptor (Homo sapiens) (P18825 whole entry, looked up): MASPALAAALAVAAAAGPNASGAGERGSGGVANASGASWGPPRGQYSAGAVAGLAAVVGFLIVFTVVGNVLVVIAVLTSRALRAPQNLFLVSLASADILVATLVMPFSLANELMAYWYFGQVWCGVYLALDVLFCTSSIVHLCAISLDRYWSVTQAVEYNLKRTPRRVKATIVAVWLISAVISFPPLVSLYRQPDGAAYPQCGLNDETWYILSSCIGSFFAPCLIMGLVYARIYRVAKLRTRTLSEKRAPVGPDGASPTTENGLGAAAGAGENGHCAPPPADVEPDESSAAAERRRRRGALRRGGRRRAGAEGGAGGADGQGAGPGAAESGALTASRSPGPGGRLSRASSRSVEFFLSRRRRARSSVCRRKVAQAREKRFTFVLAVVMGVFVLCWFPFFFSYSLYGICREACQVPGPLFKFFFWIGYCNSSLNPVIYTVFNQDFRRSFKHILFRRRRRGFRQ
Chain of Voltage-gated potassium channel subunit beta-2 (Rattus norvegicus) (P62483 whole entry, looked up): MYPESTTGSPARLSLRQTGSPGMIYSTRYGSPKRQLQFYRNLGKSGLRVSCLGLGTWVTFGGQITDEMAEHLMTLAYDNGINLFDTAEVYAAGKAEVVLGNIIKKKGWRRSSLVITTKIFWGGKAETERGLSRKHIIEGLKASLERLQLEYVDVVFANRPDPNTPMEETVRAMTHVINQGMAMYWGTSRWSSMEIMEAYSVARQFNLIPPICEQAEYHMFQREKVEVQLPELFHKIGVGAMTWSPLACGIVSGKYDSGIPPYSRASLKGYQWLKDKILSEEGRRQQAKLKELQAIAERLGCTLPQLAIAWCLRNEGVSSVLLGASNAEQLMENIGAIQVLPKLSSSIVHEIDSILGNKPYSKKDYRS

| Compound | cell count [1] | inhibition [1] | inhibition of aggregation [2] | nuclei count [2] [%] | inhibition [3] | nuclei count [3] [%] | fluorescence slope [4] | NADPH fluorescence slope [5] | slope [6] | inhibition [7] | inhibition [8] |
| --- | --- | --- | --- | --- | --- | --- | --- | --- | --- | --- | --- |
| [N-]=[N+]=CC(=O)CC(c1ccccc1)N1C(=O)c2ccccc2C1=O (stereo not drawn) | 229 | 0.5% (inactive) | 10.4% (inactive) | 58.6 | -39.5% (inactive) | 115 | -0.609 (inactive) | -2.1e-05 (inactive) | 0.00641 (inactive) | -5% (inactive) | -29.5% (inactive) |
| COc1ccc(C2c3c(oc4ccccc4c3=O)C(=O)N2c2ccc(C)cn2)cc1OC (stereo not drawn) | 865 | 0% (inactive) | -13.4% (inactive) | 75 | -34.6% (inactive) | 103 | -0.605 (inactive) | 6.8e-06 (inactive) | 0.00601 (inactive) | -0.686% (inactive) | -4.49% (inactive) |
| O=C(CN(CCc1ccccc1)C(=O)CN1C(=O)COc2ccccc21)NCc1ccco1 | 571 | -2.3% (inactive) | -4.1% (inactive) | 55.5 | -12.8% (inactive) | 97.6 | -0.468 (inactive) | -3.2e-06 (inactive) | 0.00696 (inactive) | 16.4% (inactive) | 23.2% (inactive) |
| O=C1CC(N2CCOCC2)C(=O)N1c1ccccc1Cl (stereo not drawn) | 386 | -0.6% (inactive) | 13.9% (inactive) | 96.9 | -25.3% (inactive) | 128 | -0.338 (inactive) | 1.7e-05 (inactive) | 0.00688 (inactive) | 9.93% (inactive) | 18% (inactive) |
| CC(CCc1ccccc1)NC(=O)CSc1nc(N)cc(N)n1 (stereo not drawn) | 253 | -6% (inactive) | -23.7% (inactive) | 10.8 | -41.5% (inactive) | 99.2 | -0.483 (inactive) | -4.4e-05 (inactive) | 0.00545 (inactive) | 8.76% (inactive) | 10.6% (inactive) |
| CN(Cc1ccco1)C(=O)Cn1c(=O)oc2cc(S(=O)(=O)NCc3ccccc3)ccc21 | 924 | 2.8% (inactive) | 20.1% (inactive) | 104 | -17.8% (inactive) | 96.6 | -0.55 (inactive) | 2.5e-05 (inactive) | 0.00749 (inactive) | 13.5% (inactive) | 10.8% (inactive) |
| CC(C)Cc1nc2oc3c(N4CCN(CCO)CC4)ncnc3c2c2c1CCCC2 | 450 | -11.5% (inactive) | -9.1% (inactive) | 99.9 | 6.5% (inactive) | 119 | -0.475 (inactive) | 4e-05 (inactive) | 0.00359 (inactive) | -8.86% (inactive) | 31.2% (inactive) |
| Cc1ccc2cc(CN(CCN3CCCC3)C(=O)Nc3ccc(F)cc3)c(=O)[nH]c2c1C | 540 | -29.6% (inactive) | -45.2% (inactive) | 109 | -47.4% (inactive) | 111 | -0.587 (inactive) | 2.1e-05 (inactive) | 0.00603 (inactive) | 3.48% (inactive) | 16.1% (inactive) |
| C=C(C)Cn1c(N2CCN(CC)CC2)nc2c1c(=O)[nH]c(=O)n2C | 441 | 14% (inactive) | -6.4% (inactive) | 81.9 | 12.3% (inactive) | 104 | -0.528 (inactive) | -1.8e-05 (inactive) | 0.00582 (inactive) | 2.55% (inactive) | 25.8% (inactive) |
| Cc1ccc(N=Cc2ccc[nH]2)c(O)c1 | 438 | 4.9% (inactive) | 18.3% (inactive) | 108 | 7% (inactive) | 112 | -0.373 (inactive) | -2.1e-06 (inactive) | 0.0076 (inactive) | -10% (inactive) | -22.4% (inactive) |
| CCOC(=O)c1cnc2c(OC)cccc2c1N1CCN(c2ccc(OC)cc2)CC1 | 158 | -4.9% (inactive) | 16.9% (inactive) | 72.9 | 2.9% (inactive) | 80.4 | -0.577 (inactive) | -4.5e-05 (inactive) | 0.00543 (inactive) | 19.3% (inactive) | 24.8% (inactive) |
| CC1(C)CC(=O)c2cnc(NC(=O)CCc3ccccc3)nc2C1 | 608 | -15.9% (inactive) | -15.3% (inactive) | 112 | -24.7% (inactive) | 119 | -0.365 (inactive) | 9.1e-06 (inactive) | 0.00293 (inactive) | 14.3% (inactive) | 33% (inactive) |
| COc1cccc(N2CCN(CC(=O)Nc3nnc(-c4ccccc4)s3)CC2)c1 | 417 | 0.2% (inactive) | 2.3% (inactive) | 105 | -120% (inactive) | 118 | -0.472 (inactive) | 8.2e-07 (inactive) | 0.00594 (inactive) | 16% (inactive) | 22% (inactive) |
| CCc1nc(C)c(C#N)c2cc(OC)c(OC)cc12 | 387 | -1.1% (inactive) | -2.1% (inactive) | 79.3 | -7.1% (inactive) | 97.7 | -0.446 (inactive) | -7.7e-05 (inactive) | 0.00607 (inactive) | 15.2% (inactive) | 21.3% (inactive) |
| COc1ccc(NC(=O)CSc2nc3c(c(=O)n2-c2ccccc2OC)SCC3)cc1 | 726 | -6.7% (inactive) | -10.4% (inactive) | 107 | -25.6% (inactive) | 106 | -0.568 (inactive) | -5.1e-05 (inactive) | 0.00646 (inactive) | 4.03% (inactive) | 31% (inactive) |
| Clc1ccc2nc(N3CCCCC3)[nH]c2c1 | 706 | 5.6% (inactive) | 11.3% (inactive) | 98.7 | -82.5% (inactive) | 102 | -0.446 (inactive) | -6.8e-05 (inactive) | 0.00544 (inactive) | -26% (inactive) | -98.5% (inactive) |
| CC1CN(c2nc3ccccc3nc2C(C#N)C(=O)NCc2ccc3c(c2)OCO3)CC(C)O1 (stereo not drawn) | 340 | 4.7% (inactive) | 11.1% (inactive) | 83.9 | -24.9% (inactive) | 81.7 | -0.347 (inactive) | -5.3e-05 (inactive) | 0.00757 (inactive) | 18.7% (inactive) | 14.5% (inactive) |
| CCOC(=O)c1c(N)sn(-c2ccccc2)c1=S | 441 | -9.2% (inactive) | 5.4% (inactive) | 114 | -55.1% (inactive) | 112 | -0.37 (inactive) | -5.3e-05 (inactive) | 0.00599 (inactive) | 15.3% (inactive) | 20% (inactive) |
| C=CCn1c(=O)c(C(=O)Nc2ccccc2C(=O)OCC)c(O)c2ccccc21 | 495 | -5.5% (inactive) | -15.6% (inactive) | 120 | -23.1% (inactive) | 122 | -0.422 (inactive) | -4.7e-05 (inactive) | 0.00716 (inactive) | 16.9% (inactive) | 14.7% (inactive) |
| Cn1c(=O)c2c(nc(SCCOc3ccc4ccc(=O)oc4c3)n2C)n(C)c1=O | 581 | 3.3% (inactive) | 7.2% (inactive) | 107 | -34.8% (inactive) | 95.1 | -0.53 (inactive) | -3.8e-05 (inactive) | 0.00534 (inactive) | 5.44% (inactive) | 23.8% (inactive) |
| Cn1cccc1Cc1nnc(SCC(=O)N2CCOCC2)n1-c1ccc(F)cc1 | 585 | 5.8% (inactive) | 26.9% (inactive) | 89.6 | 55.7% (active) | 96.2 | -0.527 (inactive) | -3.5e-05 (inactive) | 0.00693 (inactive) | 12.2% (inactive) | 28.3% (inactive) |
| CCOC(=O)c1sc2nc(SCC(=O)NCc3ccco3)n(Cc3ccccc3)c(=O)c2c1C | 395 | -1.1% (inactive) | 0.8% (inactive) | 89.7 | -22% (inactive) | 99.6 | -0.449 (inactive) | -2.2e-05 (inactive) | 0.00701 (inactive) | 5.1% (inactive) | 21.4% (inactive) |
| CN(C)c1ccc2c(c1)OC(N)=C(C#N)C2c1cccc(F)c1 (stereo not drawn) | 404 | 11.5% (inactive) | -56.1% (inactive) | 3 | -8.8% (inactive) | 103 | -0.515 (inactive) | 1.1e-05 (inactive) | 0.0134 (active) | 36.6% (inactive) | 82.9% (active) |
| Nc1c(S(=O)(=O)c2cccs2)c2nc3ccccc3nc2n1CC1CCCO1 (stereo not drawn) | 667 | -7.3% (inactive) | -6% (inactive) | 117 | -71.1% (inactive) | 141 | -0.0861 (active) | 2.8e-06 (inactive) | 0.00409 (inactive) | 10.7% (inactive) | 35.1% (inactive) |
| O=C(CN(C(=O)CCNC(=O)c1ccco1)c1ccccc1)NC1CCCC1 | 311 | -7.8% (inactive) | 27.1% (inactive) | 93.4 | -61.7% (inactive) | 113 | -0.542 (inactive) | 2.6e-05 (inactive) | 0.00484 (inactive) | -10.7% (inactive) | -6.31% (inactive) |
| Cc1c(C(=O)NC2CC2)oc2ccc(S(=O)(=O)N3CCCCCC3)cc12 | 635 | 3.4% (inactive) | -2.5% (inactive) | 92.4 | -102% (inactive) | 116 | -0.508 (inactive) | 4.1e-05 (inactive) | 0.00537 (inactive) | -22.3% (inactive) | -28.3% (inactive) |
| Cc1ccc(Cn2c(=N)c(C(=O)NCc3ccco3)cc3c(=O)n4ccccc4nc32)cc1 | 491 | 1.5% (inactive) | -19.4% (inactive) | 95.7 | -83% (inactive) | 106 | -0.279 (inactive) | -5.9e-05 (inactive) | 0.00216 (inactive) | -2.87% (inactive) | 10.3% (inactive) |
| O=S(=O)(Cc1ccccc1)N1CCCCCC1 | 451 | 5.2% (inactive) | -1% (inactive) | 91 | -42.3% (inactive) | 103 | -0.497 (inactive) | -5.8e-05 (inactive) | 0.00613 (inactive) | -4.29% (inactive) | 4.76% (inactive) |
